TRPV1 agonist: agonists of human vanilloid receptor 1 (TRPV1). Q8NER1. TRPV1-expressing cells, Fluo-8 calcium influx, agonist mode. activation, % at 8.33 µM. 320,000 tested, 0.19% active. AID 540275; in the data active = activation above about 80%; inconclusive = between about 30% and that limit
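Fluo-8 calcium influx in TRPV1-expressing cells, kinetic read (ex 480/em 520 nm). Compound added and read 3 min for agonist activity, followed by capsaicin at EC20 final and 2 min further read for enhancement.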
hERG WT inh: blocks the wildtype human KCNH2 potassium channel; Q12809; U2OS, BacMam KCNH2, thallium flux FluxOr; stronger effect = lower value; activity change, % at 1.84 µM; 340,000 tested, 0.37% active;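 active = maximum activity change below -70%; inconclusive = maximum activity change between -70% and -50%; inactive = maximum activity change above -50%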
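U2OS cells were transduced with wild-type KCNH2 virus (2.03 x 10^8 / mL) for 4 h at room temperature, then cultured overnight at 37 C. Thallium flux was read with FluxOr dye. Rate constants were normalized to DMSO controls.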
KCNH2 3.1 block: KCNH2 3.1 (human) potassium channel inhibition. 340,000 tested, 0.95% active. U2OS KCNH2 3.1, thallium flux FluxOr; stronger effect = lower value. activity change, % (tested at about 1.8 µM). AID 720553;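 active = maximum activity change below -70%; inconclusive = maximum activity change from -70% to -50%; inactive = maximum activity change above -50%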;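 also: thallium influx rate constant from kinetic fluorescence after stimulation buffer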
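Virally transduced U2OS (3.1 isoform, 4 h infection in dark at RT) → overnight 37 C → FluxOr + Red40 in HBSS/HEPES, 45 min → stimulation buffer, 2 min kinetic read → rate constant vs DMSO controls.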
TRPV1 PAM: enhances activation of the human vanilloid receptor TRPV1; AID 540277; TRPV1-expressing cells, Fluo-8 calcium influx, capsaicin EC20 potentiation; potentiation, % at 8.33 µM; Q8NER1; 320,000 tested, 0.02% active; in the data active = potentiation above about 80%; inconclusive = between about 30% and that limit
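Fluo-8 calcium influx in TRPV1-expressing cells, kinetic read (ex 480/em 520 nm). Compound added and read 3 min for agonist activity, followed by capsaicin at EC20 final and 2 min further read for enhancement.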
MBNL1-CUG inh: blocks human MBNL1 binding to CUG repeat RNA; Q9NR56; TR-FRET MBNL1-His/biotin-(CUG)12 binding, 665/545 ratio; Potency, µM (doses to about 57.5 µM), actives largely listed as inhibitors; 280,000 tested, 0.036% active; AID 2675; active = well fitted inhibition curve with a large enough effect in the signal ratio, with a control signal flat, not every such curve was filed as active; inconclusive = small, poorly fitted or top-dose-only effect, or effect the other way, or a change in a side signal; inactive = no such curve, though single readings can be large or run the other way; the % refers to the signal ratio
Target sequence (Q9NR56 whole entry, looked up): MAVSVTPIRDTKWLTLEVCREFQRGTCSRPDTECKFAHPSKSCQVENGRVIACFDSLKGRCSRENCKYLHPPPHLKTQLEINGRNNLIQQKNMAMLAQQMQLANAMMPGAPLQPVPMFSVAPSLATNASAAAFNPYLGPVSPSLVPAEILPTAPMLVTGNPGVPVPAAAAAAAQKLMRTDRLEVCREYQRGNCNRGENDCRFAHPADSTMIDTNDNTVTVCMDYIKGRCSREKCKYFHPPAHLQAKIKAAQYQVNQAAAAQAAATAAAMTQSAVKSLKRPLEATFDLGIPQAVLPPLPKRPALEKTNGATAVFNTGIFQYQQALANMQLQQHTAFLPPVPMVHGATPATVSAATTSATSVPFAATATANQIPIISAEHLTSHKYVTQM
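His-tagged MBNL1 binding to biotinylated (CUG)12 RNA was measured by TR-FRET using terbium anti-His antibody (0.055 ng/ul final) and streptavidin-XL665 (5 nM final). Compounds were titrated 92 nM to 58 uM; 60 min at room temperature.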
MBNL1 TRFRET: blocks human MBNL1 binding to CUG repeat RNA, TR-FRET validation; shares compounds with MBNL1-CUG inh; 140 tested, 50% active; TR-FRET MBNL1-His / biotin-(CUG)12 binding, 60 min; Potency, µM (doses to about 57.6 µM), hits mostly inhibitors
MBNL1 AlphaScrn: blocks MBNL1 binding to (CUG)12 RNA in AlphaScreen | AID 493205 | 140 tested, 30% active | AlphaScreen MBNL1-His / biotin-(CUG)12 binding | shares compounds with MBNL1-CUG inh | Potency, µM (top dose mostly 57.7 µM), most hits filed as inhibitors
Menin-MLL HTRF: MBNL1-CUG RNA binding inhibitor counterscreen activity; AID 651843; His-Menin/biotin-MLL peptide TR-FRET counterscreen; shares compounds with MBNL1-CUG inh; Potency, µM (highest dose often 57.6 µM), usual class: inhibitors; 120 tested, 20% active
A number is an active result; i = inactive; ? = inconclusive; nt = not tested or not shown. Compounds with a hit are over-represented: about 1.3% of the library has one in this group of screens. Unless noted, calls follow the shape of the dose curve; as a rule, active = well fitted curve in the direction sought with a large enough effect; inconclusive = small, poorly fitted or top-dose-only effect, or another doubt; inactive = no such curve, though single readings can be large; an effect the other way counts as inactive or inconclusive.

SMILES	TRPV1 agonist	hERG WT inh	KCNH2 3.1 block	TRPV1 PAM	MBNL1-CUG inh	MBNL1 TRFRET	MBNL1 AlphaScrn	Menin-MLL HTRF
Clc1ccc2c(c1)C(c1ccccc1Cl)=NCc1nnc(Br)n1-2	i	i	i	i	25.1µM	i	i	i
CCn1nc(-c2ccccc2)nc2c(=O)n(C)c(=O)nc1-2	i	i	i	i	?	0.517µM	0.259µM	i
Cc1ccc([N+](=O)[O-])cc1	i	i	i	i	nt	nt	nt	nt
Oc1ccc2c3c1O[C@H]1c4[nH]c5ccccc5c4C[C@@]4(O)C(C2)N(CC2CC2)CC[C@]314	i	nt	nt	i	i	nt	nt	nt
CCOC(=O)C(=O)NC1CCSC1=O (stereo not drawn)	i	i	i	i	i	nt	nt	nt
Clc1ccc2c(c1)C(c1ccccc1Cl)=NCc1nncn1-2	i	i	i	i	i	nt	nt	nt
COC(=O)C1=C(c2ccc(Cl)c(C(F)(F)F)c2)C[C@@H]2CC[C@H]1N2C(=O)NCc1ccco1	i	nt	nt	i	nt	nt	nt	nt
Oc1ccc2c3c1O[C@H]1c4[nH]c5c(c4C[C@@]4(O)[C@@H](C2)N(CC2CC2)CC[C@]314)C[C@@]1(O)[C@H]2Cc3ccc(O)c4c3[C@@]1(CCN2CC1CC1)[C@H]5O4	nt	nt	nt	nt	nt	15.8µM	11.2µM	nt
O=C1c2ccccc2C(=O)C1C(=O)C(c1ccccc1)c1ccccc1	nt	nt	nt	nt	nt	?	?	i

Bioassay records: PubChem BioAssay, National Center for Advancing Translational Sciences (NCATS)
